The subject of one test is LXRa homodimer (NR concentration 270 nM). Description: PBM binding z-score (relative to random genomic background probes); higher = stronger binding; sequences stand for … in GC…GCGATTGACAGCGTAGAATGAAGG
In short, it runs like this: (§1)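 Ligand-free nuclear receptor dimers were bound for 1 h to custom Agilent 4×180K protein-binding microarrays. Detection used antibodies against each partner (one per run). Binding z-scores rest on regression-normalized fluorescence, with random background probes as the reference.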
The sequence AATACATGGTCACTAGGCCAGAGTAGGTACGAAT registered a PBM binding z-score of -0.0579.

The sequence CCGACTTGGGCAGAAAGGTTACCATACCATCCGG had a PBM binding z-score of -0.275.

The sequence ATCTCTAGGTAAAGTTCACTGAAAGATCGATAGA displayed a PBM binding z-score of 3.22.

CCTTACGGGTCACGAGGTTATGGCACGACGAGCG showed a PBM binding z-score of 0.195.

As to GGTACGAGGGCAAGTTGATAGCAGAGTTTGATGG, the PBM binding z-score is -0.268.

Consider ATCTCTAGGTAACCAAGGTCAGTGAATGCCGAAC, for which the PBM binding z-score amounted to 1.46.

GCATATAGGTAATACAAGGTGAGAGTCCGATTGT yielded a PBM binding z-score of -0.139.

In the case of CAAACTAGGTCACCGGAAGGTCAACGTCCGCATG, the PBM binding z-score stood at 4.21.

AGAACGAGGGCAAGCTGAGTTGATAGCAGAGTAG showed a PBM binding z-score of -0.476.

CCGACTGGGGCATAAAGTTACCATAAGCCAGCCC gave a PBM binding z-score of -0.298.

In the case of TCATATAGGTAAACGCTAGGTGAAAGTCCGATCT, the PBM binding z-score was determined as 0.15.

ATACCAAGTTGATCGTGAGGTCGTTGATACTAAC registered a PBM binding z-score of 0.823.

The sequence TTACCAAGGTGAGCAGAGGTCGTTGATCCAACTC yielded a PBM binding z-score of -0.283.

Turning to ATCTCTCGGTAACCAAGTTCAGTGAATGCCGAAC, the PBM binding z-score amounted to 1.33.

On to TCTAGTTGGTCACGGAGGTCAGACACGACGGGTA, for which the PBM binding z-score stood at 1.51.

Sequence GCATATAGGTAATGCAAGGTGAAAGTCCGATTGT registered a PBM binding z-score of -0.0493.

Consider TAGCCTAGGTCAGATGGGGCCAGTATACGCTATA, for which the PBM binding z-score is -0.0271.

On to ATCTCTAGGTACAGTTCAGTGAAAGATCGATAGA, for which the PBM binding z-score was 0.57.

CCTGCTAGGTCGTGGTCAGCTAATCTACAGTATG: the PBM binding z-score was -0.589.

Take CCGACTGGGTCATAAGGTTACCATAAGCCAGCCC: the PBM binding z-score was -0.00526.

GATACAGGGTCAGCTAGAGGCCAGTGTATGGAAA registered a PBM binding z-score of -0.408.

In turn, CAAACTAGCTCAAAGGTCAAAGTCGAGCCAACCA returned a PBM binding z-score of 4.59.

The sequence ATCTCTAGGTAACGAGTTCAGTGAAAGAGAGGAC returned a PBM binding z-score of 0.708.

With CCTACTTGGTCAGGAGGTCACACACCGGATATGA, the PBM binding z-score worked out at 2.02.

In turn, GGAACGAGGGCATTCGAGTTGGTAGCATGGCGAT showed a PBM binding z-score of -0.575.

TCATATAGATAAAAGGTGAAAGTCGGTGTGGTAA gave a PBM binding z-score of 0.231.

TCATATAGGGAATACAGGTGAAAGTCGGCATCTA: the PBM binding z-score was 0.252.

For the sequence CTCGAAAGGTCGTTCTCAGGTGAGTATACCAAAC, the PBM binding z-score stood at 1.08.

CGAACTACGTCAGAACAGGACAGTGAAGGATGAT showed a PBM binding z-score of -0.294.

Consider TCTTGTAGATCTACAGGAGGTTAAGAAAGATCGA, for which the PBM binding z-score came out at 0.0906.

On to CGTCCAAGGTCCTAGGAGGTCAGTGAAGACAGAT, for which the PBM binding z-score stood at 0.256.

The sequence ACTAGAAGGCCAAGTTTGGGTCACTCAAACAAAG returned a PBM binding z-score of -0.0475.

Take CAAACTTGGTCACCGGAAGGTCAAAGTCCGCATG: the PBM binding z-score was determined as 3.5.

ATATGTAGGTTAATGGTCATTCAGGTTGGTTCGC registered a PBM binding z-score of 0.821.

AGAATGAGGTTATATGTAGATCAGGGAAGAAAGT gave a PBM binding z-score of 0.495.

CCCTACGGGTCACTGACAGGTTATAGCATTTGGA gave a PBM binding z-score of 0.501.

As for CCTACAGGGCCACGAAAGGTCATTGATTCAGTGA, the PBM binding z-score was 4.74.

Sequence ATGTCTAGGTAAAGTTCAGTGAAAGATCGATAGA came in with a PBM binding z-score of 1.26.

The sequence TCAAGCAGGCCAGAGGGTCACTCAAGAGGTACGG had a PBM binding z-score of -0.238.

In turn, TAGCCTAGGTCATTCAGGGGACAGTATAGAAAGC registered a PBM binding z-score of 1.41.

In a further test the test system is LXRb:RXRa (NR concentration 270 nM, RXRa partner concentration 90 nM). The description is as above. Put shortly: as §1
AATACATGGTCACTAGGCCAGAGTAGGTACGAAT had a PBM binding z-score of -0.301.

In turn, CCGACTTGGGCAGAAAGGTTACCATACCATCCGG returned a PBM binding z-score of 0.646.

In turn, ATCTCTAGGTAAAGTTCACTGAAAGATCGATAGA displayed a PBM binding z-score of 2.37.

CCTTACGGGTCACGAGGTTATGGCACGACGAGCG gave a PBM binding z-score of 3.8.

On to GGTACGAGGGCAAGTTGATAGCAGAGTTTGATGG, for which the PBM binding z-score came to 0.434.

Take ATCTCTAGGTAACCAAGGTCAGTGAATGCCGAAC: the PBM binding z-score was found to be 1.91.

Sequence GCATATAGGTAATACAAGGTGAGAGTCCGATTGT displayed a PBM binding z-score of 0.0719.

For the sequence CAAACTAGGTCACCGGAAGGTCAACGTCCGCATG, the PBM binding z-score turned out to be 4.6.

In turn, AGAACGAGGGCAAGCTGAGTTGATAGCAGAGTAG displayed a PBM binding z-score of 0.14.

On to CCGACTGGGGCATAAAGTTACCATAAGCCAGCCC, for which the PBM binding z-score is -0.42.

Sequence TCATATAGGTAAACGCTAGGTGAAAGTCCGATCT returned a PBM binding z-score of 0.833.

ATACCAAGTTGATCGTGAGGTCGTTGATACTAAC registered a PBM binding z-score of 1.31.

Sequence TTACCAAGGTGAGCAGAGGTCGTTGATCCAACTC gave a PBM binding z-score of 1.37.

For ATCTCTCGGTAACCAAGTTCAGTGAATGCCGAAC, the PBM binding z-score amounted to 0.672.

The sequence TCTAGTTGGTCACGGAGGTCAGACACGACGGGTA yielded a PBM binding z-score of 2.23.

GCATATAGGTAATGCAAGGTGAAAGTCCGATTGT displayed a PBM binding z-score of 0.568.

Regarding TAGCCTAGGTCAGATGGGGCCAGTATACGCTATA, the PBM binding z-score was determined as 1.38.

ATCTCTAGGTACAGTTCAGTGAAAGATCGATAGA: the PBM binding z-score came out at 0.6.

In turn, CCTGCTAGGTCGTGGTCAGCTAATCTACAGTATG returned a PBM binding z-score of 0.0814.

As for CCGACTGGGTCATAAGGTTACCATAAGCCAGCCC, the PBM binding z-score was 2.23.

GATACAGGGTCAGCTAGAGGCCAGTGTATGGAAA gave a PBM binding z-score of 2.42.

Turning to CAAACTAGCTCAAAGGTCAAAGTCGAGCCAACCA, the PBM binding z-score came out at 5.66.

In the case of ATCTCTAGGTAACGAGTTCAGTGAAAGAGAGGAC, the PBM binding z-score came out at 0.738.

For the sequence CCTACTTGGTCAGGAGGTCACACACCGGATATGA, the PBM binding z-score turned out to be 3.39.

As for GGAACGAGGGCATTCGAGTTGGTAGCATGGCGAT, the PBM binding z-score is -0.0954.

As for TCATATAGATAAAAGGTGAAAGTCGGTGTGGTAA, the PBM binding z-score stood at 1.67.

Sequence TCATATAGGGAATACAGGTGAAAGTCGGCATCTA had a PBM binding z-score of 0.958.

In turn, CTCGAAAGGTCGTTCTCAGGTGAGTATACCAAAC had a PBM binding z-score of 3.68.

CGAACTACGTCAGAACAGGACAGTGAAGGATGAT showed a PBM binding z-score of -1.05.

TCTTGTAGATCTACAGGAGGTTAAGAAAGATCGA had a PBM binding z-score of 1.05.

CGTCCAAGGTCCTAGGAGGTCAGTGAAGACAGAT: the PBM binding z-score worked out at 1.71.

As to ACTAGAAGGCCAAGTTTGGGTCACTCAAACAAAG, the PBM binding z-score was found to be 0.902.

Turning to CAAACTTGGTCACCGGAAGGTCAAAGTCCGCATG, the PBM binding z-score amounted to 3.39.

The sequence ATATGTAGGTTAATGGTCATTCAGGTTGGTTCGC gave a PBM binding z-score of 1.24.

AGAATGAGGTTATATGTAGATCAGGGAAGAAAGT registered a PBM binding z-score of 1.82.

For the sequence CCCTACGGGTCACTGACAGGTTATAGCATTTGGA, the PBM binding z-score turned out to be 3.53.

CCTACAGGGCCACGAAAGGTCATTGATTCAGTGA came in with a PBM binding z-score of 4.54.

ATGTCTAGGTAAAGTTCAGTGAAAGATCGATAGA came in with a PBM binding z-score of 1.15.

TCAAGCAGGCCAGAGGGTCACTCAAGAGGTACGG: the PBM binding z-score was found to be 1.22.

TAGCCTAGGTCATTCAGGGGACAGTATAGAAAGC yielded a PBM binding z-score of 3.39.

Source of the values: the supplement of paper PMC6555819.
